{
  "source": "PubChem BioAssay AID687022",
  "about": "(Broad Institute, 2013)",
  "note": "Out of some 1,000 compounds screened, about 360 (36%) were called active. The list is a sample of the results. A number with no mark means an inactive call.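 The calls were made as follows: active = Fitted curve of melting temperature shift crosses the 1.0 threshold at or below the sample's highest valid tested concentration; inconclusive = Flat fit with activity 30 to 70, or invalid fit; inactive = Opposite direction, flat within 30, or no crossing.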",
  "data": [
    {"biological_target": "Fibroblast growth factor 22 (Homo sapiens) (UniProt Q9HCT0)", "sequence (Q9HCT0 whole entry, looked up)": "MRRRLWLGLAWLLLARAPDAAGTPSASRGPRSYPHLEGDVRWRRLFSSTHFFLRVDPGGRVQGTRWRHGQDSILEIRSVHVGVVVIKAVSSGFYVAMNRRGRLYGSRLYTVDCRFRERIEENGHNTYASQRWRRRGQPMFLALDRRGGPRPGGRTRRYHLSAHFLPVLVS", "assay": "binders of human FGF22 protein, dose response, FGF22 synaptogenesis inhibitor project, biophysical, thermal shift, cherry-pick (AID 687022); also: reference of the scale not given here", "conditions": "recombinant FGF22 thermal shift, SYPRO orange melting; series mostly up to 38 µM; Tm shift activity: at the top concentration", "values": [
      {"molecule": "O=C(N[C@@H]1C=C[C@@H](CC(=O)N2CCCCC2)O[C@@H]1CO)c1cccc(F)c1", "Tm shift activity": "-0.288% [at 42 µM]"},
      {"molecule": "O=C(c1ccccc1F)N1CC(=O)N2[C@@H](CO)[C@H](c3ccc(-c4ccc(F)cc4)cc3)[C@@H]2C1", "Tm shift activity": "-1.1% [at 42 µM]"},
      {"molecule": "Cc1ccccc1-c1ccccc1[C@@H]1[C@@H](C#N)N(C(=O)c2ccccc2)[C@H]1CO", "Tm shift activity": "-0.262%"},
      {"molecule": "CCOC(=O)[C@]12CCCC=C1N(Cc1ccccc1)C(=O)[C@H](CC(=O)NCC1CCCCC1)C2", "Tm shift activity": "0.402%"},
      {"molecule": "O=C(Nc1ccc2c(c1)OCO2)c1cnn2cccnc12", "Tm shift activity": "-0.154%"},
      {"molecule": "C[C@H]1CN([C@@H](C)CO)C(=O)c2cc(NC(=O)CCC(F)(F)F)ccc2O[C@H]1CN(C)CC1CC1", "Tm shift activity": "-0.033% [at 10 µM]"},
      {"molecule": "C[C@H]1CN([C@@H](C)CO)C(=O)c2cc(NS(=O)(=O)c3ccccc3)ccc2O[C@@H]1CN(C)C", "Tm shift activity": "-0.047%"},
      {"molecule": "C[C@H](CO)N1C[C@H](C)[C@H](CN(C)S(=O)(=O)c2ccc(F)cc2)Oc2ccc(NC(=O)c3ccncc3)cc2C1=O", "Tm shift activity": "-0.057%"},
      {"molecule": "COc1cccc(NC(=O)OCCN2CCN(Cc3ccccc3)CCC2=O)c1", "Tm shift activity": "0.08%"},
      {"molecule": "O=C(Cn1[nH]c(=O)c2ccccc2c1=O)Nc1cccnc1", "Tm shift activity": "0.021%"},
      {"molecule": "COc1ccc(Br)cc1S(=O)(=O)Nc1ncccc1C", "Tm shift activity": "-0.096%"},
      {"molecule": "Cc1cccnc1NC(=O)CCCN1C(=O)c2ccccc2C1=O", "Tm shift activity": "0.14%"},
      {"molecule": "Cc1ccc(-c2ccc([C@@H]3[C@@H](CO)N4C(=O)CN(C(=O)c5ccc(F)cc5)C[C@H]34)cc2)cc1", "Tm shift activity": "14.5%"},
      {"molecule": "Cc1cc(C(=O)O/N=C(\\N)c2ccncc2)ccc1[N+](=O)[O-]", "Tm shift activity": "-0.188%"},
      {"molecule": "Cc1ccc(-n2c(O)c(C=NC3CCS(=O)(=O)C3)c3ccccc3c2=O)cc1C", "note": "(stereo not drawn)", "Tm shift activity": "-0.046%"},
      {"molecule": "COCC(=O)NC[C@H]1[C@H](c2ccc(C3=CCCC3)cc2)[C@@H](CO)N1C(C)=O", "Tm shift activity": "-0.131% [at 42 µM]"},
      {"molecule": "C[C@H]1CN([C@@H](C)CO)C(=O)c2cc(NC(=O)Cc3ccccc3)ccc2O[C@H]1CN(C)Cc1ccc2c(c1)OCO2", "Tm shift activity": "-0.068%"},
      {"molecule": "COc1cc(OC)cc(C(=O)Nc2nc3ccc(S(C)(=O)=O)cc3s2)c1", "Tm shift activity": "0.771%"},
      {"molecule": "Cc1ccc(S(=O)(=O)Nc2ccc3c(c2)C(=O)N([C@@H](C)CO)C[C@@H](C)[C@@H](CN(C)C)O3)cc1", "Tm shift activity": "-0.078%"},
      {"molecule": "C[C@@H]1CN([C@H](C)CO)S(=O)(=O)c2ccc(C#CC3CC3)cc2O[C@H]1CN(C)C(=O)c1ccncc1", "Tm shift activity": "-0.481%"},
      {"molecule": "CC(C)(CNCc1ccccc1)NS(=O)(=O)c1ccc(Cl)cc1", "Tm shift activity": "-0.043%"},
      {"molecule": "CCCCNC(=O)c1onc(CSc2ccc(C(C)C)cc2)c1C(=O)O", "Tm shift activity": "0.765% [at 5 µM]"},
      {"molecule": "Cc1noc(C)c1S(=O)(=O)N(C)C[C@H]1Oc2ccc(NS(=O)(=O)c3cccs3)cc2C(=O)N([C@@H](C)CO)C[C@H]1C", "Tm shift activity": "-0.774%"},
      {"molecule": "COc1ccc(Nc2nnc(-c3ccncc3)s2)cc1Cl", "Tm shift activity": "0.068%"},
      {"molecule": "CO[C@H](CN(C)S(=O)(=O)c1cccc(Cl)c1)[C@H](C)CN([C@@H](C)CO)S(=O)(=O)c1cccc(Cl)c1", "Tm shift activity": "0.223% [at 42 µM]"},
      {"molecule": "C[C@@H]1CN([C@@H](C)CO)C(=O)c2cccc(NC(=O)C3CC3)c2O[C@H]1CN(C)Cc1ccncc1", "Tm shift activity": "0.078%"},
      {"molecule": "O=C(C[C@@H]1C=C[C@H](NC(=O)Nc2cc(F)ccc2F)[C@H](CO)O1)Nc1ccc(-c2ccccc2)cc1", "Tm shift activity": "0.09%"},
      {"molecule": "CCC(=O)N(NC1=NS(=O)(=O)c2ccccc21)S(=O)(=O)c1ccc(C)cc1", "Tm shift activity": "-0.105%"},
      {"molecule": "CC(C)(C)NC(=O)CN(C(=O)CNS(=O)(=O)c1ccc(Cl)cc1)c1ccc2c(c1)OCCO2", "Tm shift activity": "-0.101%"},
      {"molecule": "O=[N+]([O-])c1ccc(Cl)c(S(=O)(=O)Nc2ccc(S(=O)(=O)N3CCOCC3)cc2)c1", "Tm shift activity": "-0.245%"},
      {"molecule": "O=[N+]([O-])c1cccc(S(=O)(=O)Nc2ccc(S(=O)(=O)Nc3nccs3)cc2)c1", "Tm shift activity": "-0.075%"},
      {"molecule": "CC(=O)c1ccc(NS(=O)(=O)c2ccc(N)cc2)cc1", "Tm shift activity": "-0.172%"},
      {"molecule": "CC(=O)c1sc(NC(=O)c2cc(=O)c3ccccc3o2)nc1C", "Tm shift activity": "0.254%"},
      {"molecule": "CCOc1ccc(N(CC(=O)NCCSc2ccccn2)S(=O)(=O)c2ccc(Cl)cc2)cc1", "Tm shift activity": "-0.149%"},
      {"molecule": "N#C[C@@H]1[C@H](c2ccc(-c3cccnc3)cc2)[C@H](CO)N1C(=O)Nc1ccc(F)cc1", "Tm shift activity": "-0.106% [at 42 µM]"},
      {"molecule": "CC(C)C#Cc1cnc2c(c1)C(=O)N([C@H](C)CO)C[C@H](C)[C@H](CN(C)C(=O)c1cnccn1)O2", "Tm shift activity": "-0.112% [at 42 µM]"},
      {"molecule": "Cc1noc(C)c1NC(=O)Nc1ccc2c(c1)CC(=O)N([C@@H](C)CO)C[C@H](C)[C@@H](CN(C)Cc1ccc3c(c1)OCO3)O2", "Tm shift activity": "-0.148%"},
      {"molecule": "CC(C)NC(=O)Nc1ccc2c(c1)C(=O)N([C@H](C)CO)C[C@H](C)[C@@H](CN(C)C(=O)NC(C)C)O2", "Tm shift activity": "0.003%"},
      {"molecule": "COc1cccc(NC(=O)N2C[C@H](O)COC[C@@H]3O[C@@H](CC(=O)NC4CCC4)CC[C@H]32)c1", "Tm shift activity": "-0.128%"},
      {"molecule": "CSc1ccc(C(=O)NCC2CCN(C(=O)C(=O)c3cc4ccccc4o3)CC2)cc1", "Tm shift activity": "-1.12%"},
      {"molecule": "COc1ccc(CCNS(=O)(=O)CCNC(=O)c2ccc3c(c2)OCO3)cc1", "Tm shift activity": "-0.261%"},
      {"molecule": "C/C(CC(=O)Nc1cccc(Cl)c1Cl)=N\\NC(=O)C(=O)NC1CCCCC1", "Tm shift activity": "0.278%"},
      {"molecule": "O=C(CC1CC1)N1CC2(C1)[C@H](c1ccccc1)[C@H](CO)N2C(=O)c1cnccn1", "Tm shift activity": "-0.016% [at 42 µM]"},
      {"molecule": "COCC(=O)Nc1ccc2c(c1)OC[C@@H](C)N(C)C[C@H](C)[C@@H](OC)CN(C)C2=O", "Tm shift activity": "0.133%"},
      {"molecule": "Cc1ccc(N(C(=O)c2csnn2)C(C(=O)NC2CCCC2)c2ccccn2)c(C)c1", "note": "(stereo not drawn)", "Tm shift activity": "0.564%"},
      {"molecule": "O=C(C1CCCC1)N1CC2(C1)[C@H](c1ccccc1)[C@@H](CO)N2CC1CC1", "Tm shift activity": "-0.131% [at 42 µM]"},
      {"molecule": "C[C@H]1CN([C@@H](C)CO)C(=O)c2cc(C3=CCCC3)cnc2O[C@H]1CN(C)C(=O)CN(C)C", "Tm shift activity": "0.046%"},
      {"molecule": "Cc1cc(C(=O)Nc2cccc3c2O[C@@H](CN(C)C(=O)NC2CCCCC2)[C@@H](C)CN([C@H](C)CO)C3=O)n(C)n1", "Tm shift activity": "-0.109%"},
      {"molecule": "Nc1n[nH]c(=S)n1/N=C1/C(=O)Nc2ccccc21", "Tm shift activity": "-1.04% [at 19.5 µM]"},
      {"molecule": "O=C(COC(=O)CCCOc1ccc(Cl)cc1Cl)NCc1ccccc1", "Tm shift activity": "-0.091%"},
      {"molecule": "Cc1ccc(NC(=O)COC(=O)Cn2cnc3c2c(=O)n(C)c(=O)n3C)cc1F", "Tm shift activity": "-1.53%"},
      {"molecule": "O=C(NCC[C@@H]1CC[C@@H](NS(=O)(=O)c2ccccc2)[C@@H](CO)O1)c1ccc2c(c1)OCO2", "Tm shift activity": "-1.36% [at 42 µM]"},
      {"molecule": "COCC(=O)N(C)C[C@@H]1Oc2cc(C#C[C@H](C)O)ccc2S(=O)(=O)N([C@@H](C)CO)C[C@H]1C", "Tm shift activity": "-0.017% [at 42 µM]"}
    ]}
  ]
}
